Bioassay records from PubChem.
In the library only some 8.3% were active in any assay of this set; here they are far more common.
HCV inhibitor = blocks hepatitis C virus | Huh7.5.1 HCVcc-Cre infection, luciferase reporter, 44 h | hit rate 3.4% among 340,000 | Potency, µM (series often up to 41.8 µM), for inactives: at the highest dose activity change, negative = inhibition, actives largely listed as inhibitors; further: potency means the concentration at half of the fitted maximal effect
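Compounds are dispensed onto cells plated 4 h earlier at 1,000 per well, with HCVcc-Cre virus (about 0.5 moi) added next. Following 44 h of culture, luminescent signal is measured for 15 sec after 15 min with substrate at room temperature.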
HCMV inh = blocks human cytomegalovirus replication | HFF cells, HCMV-luciferase reporter, 72 h; active compounds read low | hit rate 4.5% among 410,000 | activity change, negative = inhibition, % at 57.5 µM | AID 1259415; in the data active means activity change below about -60%; inconclusive means no clear call, values can overlap the other calls; inactive means above about -39%
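Screen run at 2 compound doses on HFFs infected with reporter HCMV, MOI 1 PFU/cell. Luciferase activity from cell lysates at 72 h post infection gave inhibition relative to buffer-only and Salinomycin wells.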
Lassa entry inh = inhibitors of Lassa virus binding or cell entry. Lassa virus pseudotype entry inhibition, cell reporter. hit rate 1.2% among 300,000. Potency, µM (series often up to 37.9 µM), inactives show at the highest dose activity change, negative = inhibition, usual class: inhibitors. AID 540256; calls by dose curve; tested in HEK293 cells; further: potency means the concentration at half of the fitted maximal effect; nearly all actives have a fitted effect of over 50% in size
FBPA Giardia inh = inhibitors of Giardia lamblia fructose-1,6-bisphosphate aldolase. AID 2451. hit rate 0.71% among 290,000. purified Giardia FBPA. Potency, µM (top dose mostly 59.6 µM), for the others: at the top dose activity, negative = inhibition, most hits filed as inhibitors; further: potency means the concentration at half of the fitted maximal effect; nearly all actives have a fitted effect of over 55% in size
Target sequence (A8B2U2 whole entry, looked up): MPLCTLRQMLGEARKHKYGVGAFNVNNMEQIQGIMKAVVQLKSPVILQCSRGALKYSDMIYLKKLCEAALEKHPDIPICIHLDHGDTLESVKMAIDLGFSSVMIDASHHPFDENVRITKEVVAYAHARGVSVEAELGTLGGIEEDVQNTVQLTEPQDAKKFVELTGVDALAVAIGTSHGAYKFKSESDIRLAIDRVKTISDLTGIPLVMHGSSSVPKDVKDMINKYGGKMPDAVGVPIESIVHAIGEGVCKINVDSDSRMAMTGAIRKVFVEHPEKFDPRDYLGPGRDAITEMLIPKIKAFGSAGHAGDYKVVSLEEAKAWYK
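Giardia FBPA (40 nM reagent) was preincubated 10 min at RT with compound (up to 57.5 uM final), then substrate plus GAPDH/TPI/NAD/arsenate coupling system with diaphorase/resazurin was added; resorufin fluorescence (525/598 nm) was read after 20 min.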
FMDV inh = foot and mouth disease virus antiviral activity. AID 1159524. FMDV antiviral cell-based qHTS. Potency, µM (series often up to 57.9 µM), for the others: top-dose activity change, negative = inhibition, most hits filed as inhibitors. hit rate 1.2% among 410,000; calls by dose curve; tested in HEK293T cells; further: read-out not given here; potency means the concentration at half of the fitted maximal effect; nearly all actives have a fitted effect of over 45% in size
Marburg entry inh = blocks Marburg virus binding to or entry into cells; Marburg virus pseudotyped entry inhibition, cell reporter; hit rate 1.8% among 300,000; AID 540276; Potency, µM (doses to about 37.8 µM), without a hit: top-dose activity change, negative = inhibition, usual class: inhibitors; calls by dose curve; tested in HEK293 cells; further: potency means the concentration at half of the fitted maximal effect
* hit, by the source's call; ? = inconclusive; nt = no result given; [ ] = dose if it differs, or a comment. Unless noted, the call rests on the fitted dose curve; in most records, active means well fitted curve in the direction sought with a large enough effect; inconclusive means small, poorly fitted or top-dose-only effect, or another doubt; inactive means no such curve, though single readings can be large; an effect the other way counts as inactive or inconclusive. On the % scale 0 is the no-effect control and ±100 the full control effect.

SMILES	HCV inhibitor	HCMV inh	Lassa entry inh	FBPA Giardia inh	FMDV inh	Marburg entry inh
O=C(Cn1c(=O)oc2cc(S(=O)(=O)N3CCCCCC3)ccc21)Nc1ccc(F)cc1F	nt	5	7%[46.1 µM]	nt	-18%	?
Cc1nc(N2CCOCC2)c2c(C(=O)NCCc3ccccc3)c(C)oc2n1	nt	?	?	nt	30%	nt
CCOC(=O)c1cccnc1SCC(=O)Nc1ccc(C)cc1	-14%	46	24%	-2%	34%	5%[46.1 µM]
NC(=O)C12NC(Cc3ccccc31)c1ccccc12 (centres undefined)	nt	24	nt	nt	nt	nt
COc1ccc(OC)c(CNC(=O)C2CCCCN2S(=O)(=O)c2ccc(F)cc2)c1 (centres undefined)	nt	0	4%[46.1 µM]	nt	-9%	nt
COc1ccc2ccccc2c1/C=N\NC(=O)c1ccc(C)s1	10µM*	?	7%[46.1 µM]	nt	0%	-21%[46.1 µM]
C[C@H](O)[C@@H]1C(=O)N2CCc3ccc(-c4cccc(F)c4)cc3[C@@H]2C[C@@H]1N(C)C(=O)Nc1ccccc1	-15%[8.37 µM]	-14	nt	nt	-10%	nt
O=C(O)c1ccc2cc(-c3ccc(O)c(C45CC6CC(CC(C6)C4)C5)c3)ccc2c1	nt	nt	nt	5%	nt	nt
CCN(CC)c1cc(C)c2cc(NC(=O)c3cc(OC)cc(OC)c3)ccc2n1	nt	-85*	?	nt	-24%	0%[46.1 µM]
Cc1sc2ncnc(N3CCC(C(=O)Nc4ccc(C#N)cc4)CC3)c2c1C	7%	-3	-7%	nt	?	20%
CNC(=S)Nc1cccc2[nH]ncc12	10%	-4	-3%	-21%	7%	-17%
Cc1[nH]n(-c2ccccc2)c(=O)c1/C=N/NC(=O)c1ccccc1F	?	-94*	nt	?	43%	nt
O=C1C2CC=CCC2C(=O)N1SC(Cl)(Cl)Cl (centres undefined)	nt	-74*	nt	nt	nt	nt
CSc1nc(N)nc2c1ncn2CC(=O)Nc1ccc(C)c(C)c1	3.5µM*	-30	nt	nt	?	nt
O=C(c1ccco1)N(CC1CCCO1)c1nc(-c2ccccc2)cs1 (centres undefined)	?	-101*	-15%	-3%	?	1%
CC(=O)Oc1c(C)cccc1C(=O)O	nt	nt	nt	-20%	-6%	nt
S=c1[nH]c2nc(Cl)c(Cl)nc2[nH]1	nt	-18	nt	nt	0%	nt
CCOC(=O)c1sc(NC(=O)c2sccc2C)cc1C	10µM*	47	?	-15%	38%	?
CCOc1ccc(OCC)c(NS(=O)(=O)c2c(C)[nH]c(=O)[nH]c2=O)c1	nt	0	-4%[46.1 µM]	nt	8%	nt
O=C(N/N=C\c1ccc([N+](=O)[O-])o1)c1ccc(O)cc1	nt	nt	nt	-16%[21.7 µM]	nt	nt
CN1CCN(c2oc(COc3ccc(-c4ccccc4)cc3)nc2C#N)CC1	5µM*	28	-14%	-14%	nt	?
Cc1ccc2nc3c(c(Nc4ccc(C)c(C)c4)c2c1)CCC3	nt	?	?	nt	-12%	nt
N#Cc1c(NC(=O)CSc2nnc(-c3ccccc3)o2)sc2c1CCCC2	11%	24	-19%	1%	21%	?
Cc1c(NC(=O)/C(C#N)=C/c2ccccc2)c(=O)n(-c2ccccc2)n1C	16%	-21	-18%	2%	-25%	-20%
COc1ccc2c(c1)c1c(c(=O)n(Cc3ccccc3)c(=O)n1Cc1ccc(C)cc1)n2C	nt	0	5%[46.1 µM]	nt	9%	nt
SMILES	HCV inhibitor	HCMV inh	Lassa entry inh	FBPA Giardia inh	FMDV inh	Marburg entry inh
Cc1nn(-c2ccccc2)nc1CNC(=O)c1ncoc1-c1ccccc1	10µM*	-22	nt	5%	?	nt
COc1cccc(C(=O)NCCSc2c(-c3ccc(F)cc3)[nH]c3ccccc23)c1OC	nt	-25	?	nt	0%	?
C#CCN1C(C)=C(C(=O)OC)C(c2cccc([N+](=O)[O-])c2)C(C(=O)OCC)=C1C (centres undefined)	?	-29	?	-3%	-20%	14µM*
Cc1cccc(-n2c(/C=C/c3ccccc3O)nc3ccccc3c2=O)c1	nt	-98*	?	nt	?	nt
Cc1ccc(C)c(/C=C/C(=O)c2ccccc(=O)c2O)c1	?	-101*	?	?	?	?
Cc1ccc(CN2CCC(C3(c4ccccn4)NC(=O)N(CC4CCCO4)C3=O)CC2)cc1C (centres undefined)	nt	nt	nt	nt	-5%	nt
COc1ccc(NC(=O)C2CC2)cc1S(=O)(=O)N1CCOCC1	-1%	0	nt	nt	-2%	nt
